# From paper PMC8384837, “Expanding the binding specificity for RNA recognition by a PUF domain”
# Substitutions are numbered along the chain they refer to.
# Key:
# Experiment in all cases: yeast three-hybrid, YBZ-1, SC-Leu-His + 0.5 mM 3-AT, 4 days
# Settings in all cases: tags: N-Gal4 AD-HA kept; label: inside an RPR1-promoter hybrid RNA with tandem MS2 sites; ssRNA
# PUM1 PUF domain R1-NYS = PUM1 PUF domain R1-NYS (Homo sapiens, UniProt Q14671 828-1176, S863N;R864Y;Q867S)
# Procedure, shortened: (§1)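 A centromeric plasmid in strain YBZ-1 co-expressed Pumilio-1 PUF domain libraries, randomized at the three base-contacting residues of each repeat, with matching RNA elements; the strain carries a LexA–MS2 coat fusion and a HIS3 reporter. After four days on SC-Leu (input) or SC-Leu-His + 0.5 mM 3-AT (selection), the repeat regions were PCR-amplified and Illumina-sequenced. The interaction score is the log change in variant frequency from input to selection, using log2 and a pseudocount of 1 where absent.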
# PUM1 PUF domain R6-CWI = biological target: T1, PUM1 PUF domain R6-CWI (Homo sapiens, UniProt Q14671 828-1176, N1043C;Y1044W;Q1047I)
# T1 sequence: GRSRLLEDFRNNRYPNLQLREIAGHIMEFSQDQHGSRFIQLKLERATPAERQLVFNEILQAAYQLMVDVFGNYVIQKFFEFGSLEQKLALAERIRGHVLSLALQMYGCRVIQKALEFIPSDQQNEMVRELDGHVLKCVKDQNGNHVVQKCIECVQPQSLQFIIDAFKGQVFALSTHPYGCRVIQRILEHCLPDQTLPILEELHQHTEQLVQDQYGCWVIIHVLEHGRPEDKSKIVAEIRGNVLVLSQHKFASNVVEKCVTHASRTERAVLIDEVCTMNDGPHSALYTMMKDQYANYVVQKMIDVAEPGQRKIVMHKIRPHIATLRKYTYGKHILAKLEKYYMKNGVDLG
# Procedure, shortened: as §1
# PUM1 PUF domain R5-YNG = PUM1 PUF domain R5-YNG (Homo sapiens, UniProt Q14671 828-1176, C1007Y;R1008N;Q1011G)
# Procedure, shortened: as §1
# PUM1 PUF domain R5-TYF = PUM1 PUF domain R5-TYF (Homo sapiens, UniProt Q14671 828-1176, C1007T;R1008Y;Q1011F)
# Procedure, shortened: as §1
# PUM1 PUF domain R3-CRA = PUM1 PUF domain R3-CRA (Homo sapiens, UniProt Q14671 828-1176, Q939A)
# Procedure, shortened: as §1
# PUM1 PUF domain R8-IRR = PUM1 PUF domain R8-IRR (Homo sapiens, UniProt Q14671 828-1176, N1122I;Y1123R;Q1126R)
# Procedure, shortened: as §1
# PUM1 PUF domain R4-PHT = PUM1 PUF domain R4-PHT (Homo sapiens, UniProt Q14671 828-1176, N971P;Q975T)
# Procedure, shortened: as §1
# PUM1 PUF domain R6-CFM = biological target: T2, PUM1 PUF domain R6-CFM (Homo sapiens, UniProt Q14671 828-1176, N1043C;Y1044F;Q1047M)
# T2 sequence: T1 sequence with W217F, I220M
# Procedure, shortened: as §1
# PUM1 PUF domain R3-LYM = PUM1 PUF domain R3-LYM (Homo sapiens, UniProt Q14671 828-1176, C935L;R936Y;Q939M)
# Procedure, shortened: as §1
# PUM1 PUF domain R8-RHK = PUM1 PUF domain R8-RHK (Homo sapiens, UniProt Q14671 828-1176, N1122R;Y1123H;Q1126K)
# Procedure, shortened: as §1
# PUM1 PUF domain R5-TRS = PUM1 PUF domain R5-TRS (Homo sapiens, UniProt Q14671 828-1176, C1007T;Q1011S)
# Procedure, shortened: as §1
# PUM1 PUF domain R3-VFW = PUM1 PUF domain R3-VFW (Homo sapiens, UniProt Q14671 828-1176, C935V;R936F;Q939W)
# Procedure, shortened: as §1
# PUM1 PUF domain R3-SIR = PUM1 PUF domain R3-SIR (Homo sapiens, UniProt Q14671 828-1176, C935S;R936I;Q939R)
# Procedure, shortened: as §1
# PUM1 PUF domain R3-RTK = PUM1 PUF domain R3-RTK (Homo sapiens, UniProt Q14671 828-1176, C935R;R936T;Q939K)
# Procedure, shortened: as §1
# PUM1 PUF domain R7-RYP = PUM1 PUF domain R7-RYP (Homo sapiens, UniProt Q14671 828-1176, S1079R;N1080Y;E1083P)
# Procedure, shortened: as §1
# PUM1 PUF domain R5-PLK = PUM1 PUF domain R5-PLK (Homo sapiens, UniProt Q14671 828-1176, C1007P;R1008L;Q1011K)
# Procedure, shortened: as §1
# PUM1 PUF domain R5-RKD = PUM1 PUF domain R5-RKD (Homo sapiens, UniProt Q14671 828-1176, C1007R;R1008K;Q1011D)
# Procedure, shortened: as §1
# PUM1 PUF domain R1-YFR = PUM1 PUF domain R1-YFR (Homo sapiens, UniProt Q14671 828-1176, S863Y;R864F;Q867R)
# Procedure, shortened: as §1
# PUM1 PUF domain R1-CCK = PUM1 PUF domain R1-CCK (Homo sapiens, UniProt Q14671 828-1176, S863C;R864C;Q867K)
# Procedure, shortened: as §1
# PUM1 PUF domain R8-KFS = PUM1 PUF domain R8-KFS (Homo sapiens, UniProt Q14671 828-1176, N1122K;Y1123F;Q1126S)
# Procedure, shortened: as §1
sequence,measurement,setting,value
GGCUAGAACUAGUGGAUCCCCCGGCGCCCGGCGGCUCGAGCCCGGGUAAGUGUAAAUAGUCUGCAUGCCGCCGGGCGCCAUGCCUGCAGGUCGACUCUAGAAAACAUG,binding signal,PUM1 PUF domain R1-NYS,2.51 log2 enrichment (interaction score)
same,binding signal,PUM1 PUF domain R6-CWI,4.75 log2 enrichment (interaction score)
same,binding signal,PUM1 PUF domain R5-YNG,2.79 log2 enrichment (interaction score)
same,binding signal,PUM1 PUF domain R5-TYF,2.88 log2 enrichment (interaction score)
same,binding signal,PUM1 PUF domain R3-CRA,2.9 log2 enrichment (interaction score)
same,binding signal,PUM1 PUF domain R8-IRR,1.39 log2 enrichment (interaction score)
same,binding signal,PUM1 PUF domain R4-PHT,6.07 log2 enrichment (interaction score)
same,binding signal,PUM1 PUF domain R6-CFM,3.02 log2 enrichment (interaction score)
same,binding signal,PUM1 PUF domain R3-LYM,4.11 log2 enrichment (interaction score)
same,binding signal,PUM1 PUF domain R8-RHK,2.95 log2 enrichment (interaction score)
same,binding signal,PUM1 PUF domain R5-TRS,2.85 log2 enrichment (interaction score)
same,binding signal,PUM1 PUF domain R3-VFW,4.87 log2 enrichment (interaction score)
GGCUAGAACUAGUGGAUCCCCCGGCGCCCGGCGGCUCGAGCCCGGGUAAGUGUAAUUAGUCUGCAUGCCGCCGGGCGCCAUGCCUGCAGGUCGACUCUAGAAAACAUG,binding signal,PUM1 PUF domain R3-SIR,1.21 log2 enrichment (interaction score)
same,binding signal,PUM1 PUF domain R3-VFW,5.01 log2 enrichment (interaction score)
same,binding signal,PUM1 PUF domain R3-RTK,4.87 log2 enrichment (interaction score)
GGCUAGAACUAGUGGAUCCCCCGGCGCCCGGCGGCUCGAGCCCGGGUAAGUGUACAUAGUCUGCAUGCCGCCGGGCGCCAUGCCUGCAGGUCGACUCUAGAAAACAUG,binding signal,PUM1 PUF domain R4-PHT,2.45 log2 enrichment (interaction score)
GGCUAGAACUAGUGGAUCCCCCGGCGCCCGGCGGCUCGAGCCCGGGUAAGUCUAAAUAGUCUGCAUGCCGCCGGGCGCCAUGCCUGCAGGUCGACUCUAGAAAACAUG,binding signal,PUM1 PUF domain R7-RYP,5.27 log2 enrichment (interaction score)
GGCUAGAACUAGUGGAUCCCCCGGCGCCCGGCGGCUCGAGCCCGGGUAAGUGUUAAUAGUCUGCAUGCCGCCGGGCGCCAUGCCUGCAGGUCGACUCUAGAAAACAUG,binding signal,PUM1 PUF domain R5-TYF,1.26 log2 enrichment (interaction score)
same,binding signal,PUM1 PUF domain R5-PLK,2.84 log2 enrichment (interaction score)
same,binding signal,PUM1 PUF domain R5-TRS,3.03 log2 enrichment (interaction score)
GGCUAGAACUAGUGGAUCCCCCGGCGCCCGGCGGCUCGAGCCCGGGUAAGUGUGAAUAGUCUGCAUGCCGCCGGGCGCCAUGCCUGCAGGUCGACUCUAGAAAACAUG,binding signal,PUM1 PUF domain R5-TRS,2.97 log2 enrichment (interaction score)
GGCUAGAACUAGUGGAUCCCCCGGCGCCCGGCGGCUCGAGCCCGGGUAAGUGUCAAUAGUCUGCAUGCCGCCGGGCGCCAUGCCUGCAGGUCGACUCUAGAAAACAUG,binding signal,PUM1 PUF domain R5-RKD,4.06 log2 enrichment (interaction score)
GGCUAGAACUAGUGGAUCCCCCGGCGCCCGGCGGCUCGAGCCCGGGUAAGUGUAAAUGGUCUGCAUGCCGCCGGGCGCCAUGCCUGCAGGUCGACUCUAGAAAACAUG,binding signal,PUM1 PUF domain R1-YFR,2.6 log2 enrichment (interaction score)
GGCUAGAACUAGUGGAUCCCCCGGCGCCCGGCGGCUCGAGCCCGGGUAAGGGUAAAUAGUCUGCAUGCCGCCGGGCGCCAUGCCUGCAGGUCGACUCUAGAAAACAUG,binding signal,PUM1 PUF domain R8-RHK,3.54 log2 enrichment (interaction score)
GGCUAGAACUAGUGGAUCCCCCGGCGCCCGGCGGCUCGAGCCCGGGUAAGUGUAAGUAGUCUGCAUGCCGCCGGGCGCCAUGCCUGCAGGUCGACUCUAGAAAACAUG,binding signal,PUM1 PUF domain R3-CRA,1.42 log2 enrichment (interaction score)
same,binding signal,PUM1 PUF domain R3-SIR,2.77 log2 enrichment (interaction score)
GGCUAGAACUAGUGGAUCCCCCGGCGCCCGGCGGCUCGAGCCCGGGUAAGUGUAAAUUGUCUGCAUGCCGCCGGGCGCCAUGCCUGCAGGUCGACUCUAGAAAACAUG,binding signal,PUM1 PUF domain R1-NYS,3.41 log2 enrichment (interaction score)
same,binding signal,PUM1 PUF domain R1-YFR,6.74 log2 enrichment (interaction score)
same,binding signal,PUM1 PUF domain R1-CCK,2.6 log2 enrichment (interaction score)
GGCUAGAACUAGUGGAUCCCCCGGCGCCCGGCGGCUCGAGCCCGGGUAAGCGUAAAUAGUCUGCAUGCCGCCGGGCGCCAUGCCUGCAGGUCGACUCUAGAAAACAUG,binding signal,PUM1 PUF domain R8-IRR,2.44 log2 enrichment (interaction score)
same,binding signal,PUM1 PUF domain R8-KFS,3.24 log2 enrichment (interaction score)
same,binding signal,PUM1 PUF domain R8-RHK,3.29 log2 enrichment (interaction score)
